Assay results: publication PMC12864922, “TDP-43 directly inhibits mRNA accumulation in neurites through modulation of mRNA stability”
The full ranking holds about 9,900 sequences; the median of “r (bound/input frequency ratio)” is about 0.7, and the highest 2% start at about 6.5. What follows is part of a selection rich in the highest values, with near analogues and random picks from the rest.

B1: ENSMUSG00000004113.485|Cacna1b (ssRNA)
RNA: GGGAGUUCUACAGUCCGACGAUCGCUUCGAUAUCCGCAUGCUACCUUUGACUAGUUUGCUGCCUGAAUAAUAUUUACAAACUAAACUUUGGAUUCUGCUCUUGUUUCUACAAUGAUUUUUUGUAUAAAGCAAAGUCCUUGGAUUAAAUAAAAACAACCCAAAAAAAAAAUCAAAAUCAAAACCCAGGAUGCAACUGGGUGAUACCUGAGGACAGUGUGUCUCAGUGCGUCGGUGGAGAGGGUAUACUGCCAGGAGAGCUCAAGAAAAAUUGAGAACUUCAGCAAAGUGCCUGUGAGCACUUGGCUCUUGCGGUCGCACUAGUGUGGAAUUCUCGGGUGUCAAGG
B2: ENSMUSG00000035202.103|Lars2|4:8 (ssRNA)
RNA: GGGAGUUCUACAGUCCGACGAUCGCUUCGAUAUCCGCAUGCUAGCUACACACUCCAGUGUCUUUUACCAUCACAGGCCCUGGCUCUGUGCUACCUCCCUAGAAUACCUGUGGUUCAUCACCUUCAGCUCACACUCCAUUCAGACAAUGCUCACUUAGGCCUACAAGCAAGGGAGAGGCUUAAGCACAAGGUCUUUAAGCUUGAUACUGUGCCUGGUCUCAAUGCCUAGAAAUUCCAACUUAACUGUCGCUAUCAUAAAGGAUUUUAAAUUUUUUUACAAGUGAGAACCUAGCAUGUCAAGGUCCUCUUGCGGUCGCACUAGUGUGGAAUUCUCGGGUGUCAAGG
B3: ENSMUSG00000022095.199|Fam160b2 (ssRNA)
RNA: GGGAGUUCUACAGUCCGACGAUCGCUUCGAUAUCCGCAUGCUACCCAUGCCACCUCUCGAAGCCGGGCACAGGUUGCCAGGAGGUGACAUGAAAGAGGAGGAAACUCCAUGACCUCUACAUCCCCCGCAGUCCUCCCAGCGGGGGAGGACUUCUCUGCUGCUCCGAAGAACAUCAUGCACUCCUGUGUGUGUGUGUGAGUGUGUGUGUGUGUGUGUGUGUGUGUGUGUGUGUAUGUGUGUGUAUAUGUGUGUGUGUGUGUGUAUGUGUGUGUGUGUGUGUGAGUGAGUGUGUGUGUGUGUGUGCUCUUGCGGUCGCACUAGUGUGGAAUUCUCGGGUGUCAAGG
B4: ENSMUSG00000022095.200|Fam160b2 (ssRNA)
RNA: GGGAGUUCUACAGUCCGACGAUCGCUUCGAUAUCCGCAUGCUACCACCUCUCGAAGCCGGGCACAGGUUGCCAGGAGGUGACAUGAAAGAGGAGGAAACUCCAUGACCUCUACAUCCCCCGCAGUCCUCCCAGCGGGGGAGGACUUCUCUGCUGCUCCGAAGAACAUCAUGCACUCCUGUGUGUGUGUGUGAGUGUGUGUGUGUGUGUGUGUGUGUGUGUGUGUGUAUGUGUGUGUAUAUGUGUGUGUGUGUGUGUAUGUGUGUGUGUGUGUGUGAGUGAGUGUGUGUGUGUGUGUGUGUGUGCUCUUGCGGUCGCACUAGUGUGGAAUUCUCGGGUGUCAAGG
B5: ENSMUSG00000022095.202|Fam160b2 (ssRNA)
RNA: GGGAGUUCUACAGUCCGACGAUCGCUUCGAUAUCCGCAUGCUAGCCGGGCACAGGUUGCCAGGAGGUGACAUGAAAGAGGAGGAAACUCCAUGACCUCUACAUCCCCCGCAGUCCUCCCAGCGGGGGAGGACUUCUCUGCUGCUCCGAAGAACAUCAUGCACUCCUGUGUGUGUGUGUGAGUGUGUGUGUGUGUGUGUGUGUGUGUGUGUGUGUAUGUGUGUGUAUAUGUGUGUGUGUGUGUGUAUGUGUGUGUGUGUGUGUGAGUGAGUGUGUGUGUGUGUGUGUGUGUGUGAGUGUGUGUGCUCUUGCGGUCGCACUAGUGUGGAAUUCUCGGGUGUCAAGG
B6: ENSMUSG00000032194.22|Kank2 (ssRNA)
RNA: GGGAGUUCUACAGUCCGACGAUCGCUUCGAUAUCCGCAUGCUAUCCCUCUGUCCCAUUCUGCCUCGGCAUUCCUCAGCCCCUGAACUUCCCUGAGGGAGCCCUGACAUCUACCAGGCUCAAGCUCCUGGAAGCCUUUCCCAGCACCCUGGGUUCAAAGCCAGAAAGCCAAGCUACAUUCUCCUCCCAGUUGGCACCAGUUGACAACGCCUUGGGUGUGGGUUUCUUGUAAAGAACAUAGAGAACAAUCAGCCGGCAAUUAUGGGAGGAGGAAGGGGGGGCAAGAAGAGAAAAUACUGUAUUCUCUCUUGCGGUCGCACUAGUGUGGAAUUCUCGGGUGUCAAGG
B7: ENSMUSG00000035202.148|Lars2 (ssRNA)
RNA: GGGAGUUCUACAGUCCGACGAUCGCUUCGAUAUCCGCAUGCUAUCUCCAACACGAAAAAAGCAAGGCAACUCUACCAAAGAAACUAAUUACAUACUUGUAUUCCCAAUAUGUGAGAAGCUGAGGAAGGAGGAUCAUGAGUUUAAAGCCAUCCUUGGUUACAUGAGACUCUUGUCUCAAAGAACUACCAGGGAUCCUAAUGGACAACAAAGGUUGAAAACCAUUGAAUUAAUAAAUGUUGUGAACCAUAAUUUCUACCCAGUCCUUCUUCCUUCAUUUUCAUCUCAUCUGGGAUAAGUUUAGCCCUCUUGCGGUCGCACUAGUGUGGAAUUCUCGGGUGUCAAGG
B8: ENSMUSG00000043670.75|Diras1 (ssRNA)
RNA: GGGAGUUCUACAGUCCGACGAUCGCUUCGAUAUCCGCAUGCUAUUUGAUCCCUGUGGAUCUGAAAACAGGGACCUGGCUAAGGAACUGCUCAUCCCAGUCAGGCCCAGAGAGGUUACCUUGCCUCUCCAUCUCUGUCCCUGUGUGCCCAGCCAUGCCCACUGUCCCUGUCCCUCACAUUCUAUCACUGUGACCUCUGGGGAGUGCCCAUUGACCUCAUCUUCCUUCACUAAUAUCUUAUUUCUUUCACCUGAUCCUGUCCUUUCCCCGUGACCUCUGACCUGUGGCCUUCCCUGGGUCCAGAACUCUUGCGGUCGCACUAGUGUGGAAUUCUCGGGUGUCAAGG
B9: ENSMUSG00000058297.201|Spock2 (ssRNA)
RNA: GGGAGUUCUACAGUCCGACGAUCGCUUCGAUAUCCGCAUGCUAAGGAAAUGGUUCCCUCUUGCCCCGACCAAUAGAAGGGCGUGUCCCCGAGACCCUUGUGAGGAACCACGGGGAGCUGUGACUUCCUGUGCCCAGAAGGUCCUGGAGGAGAGGCCCCAAAGCCUUAGUCCUCUCAGCCAUGACUUUCCUCUGUCUCAAGGGUCCCCAAGAUGGCCCUAGAAGAACCAUGCCCCAGACUCUAUUUAAAGCCCUAUAGCAUAUAUGAAUAGAGAACGGUGUAUCUAUCAGAGGGGACCACACUGCUCUUGCGGUCGCACUAGUGUGGAAUUCUCGGGUGUCAAGG
B10: ENSMUSG00000061578.1546|Ksr2|104:108 (ssRNA)
RNA: GGGAGUUCUACAGUCCGACGAUCGCUUCGAUAUCCGCAUGCUAAGAUCAUUUAUAAAGUUUUCUACACUUCUCAAAAAAAAAAAUAUUUCUAACCUUGGCUGUUGGACAGUCUGUGAGCCUGUGAGCCGGCAAGCCUGUUGUUUCUACACAUUAGUGCAAUGUUAGUGAGAAUCCAGUGUCUGAGUUAUUAAUGCCAAUAAAGAAUUUGAGAAUUACUGCAUCCGCUGCUGUCACUCCAGGUCAGAACUCUGCUGUUGUCUGUUGGAUGGAAGGAAGCUCCAGAGUGAGGAACAAUGGUUGCUCUCUUGCGGUCGCACUAGUGUGGAAUUCUCGGGUGUCAAGG
B11: ENSMUSG00000029636.29|Wasf3|57:61;103:107 (ssRNA)
RNA: GGGAGUUCUACAGUCCGACGAUCGCUUCGAUAUCCGCAUGCUAUCUCUGCACCCUCACAGUGGUAUUUCCCUGUAGCUUUAGUCCCUUUUGUAUUAACACACACAUUUGCUUCUGCACAUCCUUCUGGAUUUGUUGAGUAUUUACACACAAAUACUUAAGUGCCACAGAACACAGCACACCGUGCUGCACACCAGGAAACUCGCAGUAUUAGUGCAUCACCCUGGAACAGCAUCUUGCUUCCCUCUCAGCCGUGAGAGUCCCCUCUCCUGUCCAUCCUGAUUUGGUGGGCUUGCCACGUAUCUCUCUUGCGGUCGCACUAGUGUGGAAUUCUCGGGUGUCAAGG
B12: ENSMUSG00000029636.244|Wasf3 (ssRNA)
RNA: GGGAGUUCUACAGUCCGACGAUCGCUUCGAUAUCCGCAUGCUAUGACAGGGAAUGCCUGUGGGAUAAUUAAAAAUGGUUUUUGCUCAUGAGUUUGGGAUGUCACCCAGCCGCCCACAUCGCCUGCUAUGUGUGUGGACGCCUGUCCGCUUGGCCAGCUAUCCUGUAACACCUGCCAGUAGUAGGUUUUCCUCAUGUCACUAUGACAGUGAAAGCCCAUGUGCAAGCCCCUCCCUACGCCCUGCUUUGGCGUGUGUCUGAGUGCUCUGUGCUGCGCCAUGGCCAUCCUGGAGCCUGCGCACACGCUCUUGCGGUCGCACUAGUGUGGAAUUCUCGGGUGUCAAGG
B13: ENSMUSG00000061578.1047|Ksr2 (ssRNA)
RNA: GGGAGUUCUACAGUCCGACGAUCGCUUCGAUAUCCGCAUGCUACCUCUCCCUGGAGCUGGCAGCCAUGGUUGAUGGCUAUGGGAUACAAUGUGGAUCUUUAGAUGUGAAAGUCUGAUGACUCAAAUCAAAGUUUGGUUUUUCUUUUCUACUACUCUGAAGGAAAAUCUCAGCUUGGCUAUUUCUUCAUGUUUUAAAAAUGUCUUGACUUCUCUCAGCAACCAACUUCAGGUGCCAGGAUAUGAGAUGCUAAGGUUCAGGGGUGGUGGAGGUGAUUCUAUCCAGUGGCCAGCAAUACCCAAAAGCUCUUGCGGUCGCACUAGUGUGGAAUUCUCGGGUGUCAAGG

molecular target: TDP-43 (Homo sapiens, UniProt Q13148 1-414); assay: RNA Bind-n-Seq with designed 260-mer pool; 25 mM Tris-HCl, 150 mM KCl, 3 mM MgCl2, BSA (printed 500 mg/mL), 20 units/mL SUPERase IN; pH not stated; 500 nM RNA pool, 1 h, 4 C; TDP-43 5, 50, 500 nM; high values mean tight binding; conditions: protein: recombinant; tags: SBP (GST cleaved off with PreScission; pGEX-GST-SBP)
Sequence (Q13148 whole entry): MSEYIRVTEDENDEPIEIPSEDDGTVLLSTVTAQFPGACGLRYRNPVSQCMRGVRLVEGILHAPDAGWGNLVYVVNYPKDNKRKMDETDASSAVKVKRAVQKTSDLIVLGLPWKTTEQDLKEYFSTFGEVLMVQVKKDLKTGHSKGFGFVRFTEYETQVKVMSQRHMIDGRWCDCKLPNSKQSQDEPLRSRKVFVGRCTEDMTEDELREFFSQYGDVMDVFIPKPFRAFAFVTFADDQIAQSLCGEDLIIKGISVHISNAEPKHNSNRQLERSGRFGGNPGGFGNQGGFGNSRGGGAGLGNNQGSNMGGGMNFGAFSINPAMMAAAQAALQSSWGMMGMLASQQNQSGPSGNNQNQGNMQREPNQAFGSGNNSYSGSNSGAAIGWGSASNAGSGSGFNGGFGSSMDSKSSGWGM
Method in brief: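 Binding (R) is the ratio of each oligo's mapped-read-normalized abundance in the bound fraction to its abundance in the input. To obtain it, SBP-tagged recombinant TDP-43 (5, 50 or 500 nM) on streptavidin beads was incubated with 500 nM of an in vitro-transcribed 260-nt 3′ UTR oligo pool for 1 h at 4 °C in 25 mM Tris-HCl, 150 mM KCl, 3 mM MgCl2, BSA and SUPERase IN. The RNA retained after washing was released with biotin, then reverse transcribed, amplified by PCR and sequenced.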

Compared with B1, B2 is lower in binding signal: 0.542 R (bound/input frequency ratio) for the first, 0.427 R (bound/input frequency ratio) for the second.

Compared with B3, B4 is lower in binding signal: 8.67 R (bound/input frequency ratio) for the first, 7.08 R (bound/input frequency ratio) for the second.

First: B5
Second: B6
The binding signal of the first is higher: 7.21 R (bound/input frequency ratio) for the first, 0.911 R (bound/input frequency ratio) for the second.

Going from B7 to B8, the binding signal rises from 0.0673 R (bound/input frequency ratio) to 2.09 R (bound/input frequency ratio).

First: B9
Second: B10
The binding signal of the first is lower: 0.372 R (bound/input frequency ratio) for the first, 0.542 R (bound/input frequency ratio) for the second.

Compared with B11, B12 is higher in binding signal: 0.499 R (bound/input frequency ratio) for the first, 0.625 R (bound/input frequency ratio) for the second.

B13 was tested, and the binding signal was 0.12 R (bound/input frequency ratio).
